This is a sample that favours compounds with a hit; in the whole collection about 2.3% have one here.
GBA activity: modulators of human glucocerebrosidase; P04062; purified enzyme, resorufin glucoside fluorescence (screen aimed at inhibitors), 20 min; Potency, µM; actives 1.1% (n = 48,000); AID 360; in the data active means potency below about 15 µM; inconclusive means mostly about 16 µM to 33 µM;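 further: the screen sought inhibitors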
Target sequence (P04062 whole entry, looked up): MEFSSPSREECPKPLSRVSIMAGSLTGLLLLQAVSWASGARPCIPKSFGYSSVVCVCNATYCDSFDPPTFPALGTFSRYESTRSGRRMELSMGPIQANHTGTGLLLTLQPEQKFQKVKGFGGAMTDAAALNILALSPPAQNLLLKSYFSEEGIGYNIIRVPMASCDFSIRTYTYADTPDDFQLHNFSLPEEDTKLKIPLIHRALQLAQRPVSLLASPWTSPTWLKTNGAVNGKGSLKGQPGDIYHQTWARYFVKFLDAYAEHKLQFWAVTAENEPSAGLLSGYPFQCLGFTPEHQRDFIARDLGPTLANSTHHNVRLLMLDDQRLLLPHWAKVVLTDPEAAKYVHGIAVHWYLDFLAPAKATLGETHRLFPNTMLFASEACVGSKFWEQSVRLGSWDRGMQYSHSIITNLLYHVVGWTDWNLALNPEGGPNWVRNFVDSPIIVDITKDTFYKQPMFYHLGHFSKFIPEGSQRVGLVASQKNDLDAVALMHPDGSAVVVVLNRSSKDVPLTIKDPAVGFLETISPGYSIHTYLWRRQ
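Normal human glucocerebrosidase (0.2 nM final) was assayed with resorufin β-D-glucopyranoside (30 uM final) in 50mM citric acid/KH2PO4, 10mM sodium taurocholate, 0.01% tween-20, pH 5.9. Compounds were titrated; fluorescence (Ex 548, Em 600) read after 20 min at RT.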
Bst PK mod: modulators of Bacillus stearothermophilus pyruvate kinase. purified pyruvate kinase, luminescence ATP production; ribose 5-phosphate activator present at AC10. Potency, µM. actives 1.2% (n = 51,000). AID 361; in the data active means potency below about 11 µM; inconclusive means mostly about 12 µM to 25 µM;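 the screen sought inhibitors and activators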;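 further: scaled between full activation by ribose 5 phosphate and full inhibition by luteolin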
Numbers without * were called inactive; i = inactive; ? = inconclusive; . = no result shown. Potency means the concentration at half of the fitted maximal effect.

SMILES | GBA activity | Bst PK mod
O=C(Nc1ccc2nn(-c3ccccc3)nc2c1)c1ccc(Br)o1 | >76.9 | >57
c1ccc(-c2noc(-c3ccco3)n2)nc1 | >76.9 | .
CC1CC2(CC(C)(C(=O)CSc3nc4ccccc4s3)OC2=O)C(=O)O1 (stereo not given) | . | i
O=C1CCCC/C1=C\Nc1ccc(O)cc1 | >76.9 | >11.4
Cc1sc2c(c1C)CN(Cc1ccco1)CN2C(=O)c1ccccc1 | >76.9 | >57
Cc1onc(-c2ccccc2Cl)c1C(=O)Nc1ccc(F)c(F)c1 | i | >57
COc1cc(NS(=O)(=O)c2ccc(C)cc2)c2ncccc2c1 | >76.9 | ?
O=C(c1nc(-c2ccccc2)n(-c2ccccc2)n1)N1CCN(S(=O)(=O)c2ccccc2)CC1 | >76.9 | >57
CC(Sc1cccc(C(F)(F)F)c1)C(=O)NC(N)=O (stereo not given) | >76.9 | >57
C=CCNc1nc(N2CCCC2)nc2ccccc12 | 10.6* | .
CC1CCCC(NC(=O)c2ccc3c(=O)n(CC4CCCO4)c(=O)[nH]c3c2)C1C (stereo not given) | 1.6* | >57
NC(=O)c1ccccc1NC(=O)CS(=O)(=O)Cc1ccccc1 | >76.9 | 2.95*
CCCS(=O)(=O)NCCc1cc2c(OC)ccc(OC)c2[nH]c1=O | >76.9 | 6.41*
Cc1nc(N2CCc3ccccc3C2)[nH]c(=O)c1CCC(C)C | 5.28* | >57
CCn1cc(C(=O)Nc2nncs2)c(=O)c2cc(F)c(N3CCN(C(=O)c4ccco4)CC3)cc21 | >76.9 | >57
COc1ccc(OC)c(NC(=O)CSc2nc(C)cs2)c1 | >76.9 | >57
COCC(C)n1c(C)cc(C(=O)COC(=O)c2c(NC(C)=O)sc(C)c2C)c1C (stereo not given) | >76.9 | >57
O=C(NCCN1CCOCC1)NC1(C(F)(F)F)Oc2ccc(Cl)cc2O1 (stereo not given) | 9.78* | >57
Cc1ccc(NC(=O)Nc2ccc3c(c2)N(C)C(=O)CS3)nc1 | >76.9 | .
Cc1cccc(-c2noc(-c3ccccc3C(=O)NCC3CCCO3)n2)c1 (stereo not given) | >76.9 | .
CCCCNC(=O)CCC(=O)Nc1ccc2nc(N3CCOCC3)cc(C)c2c1 | 3.76* | .
CC(=O)NC1CC(C)(C)N(OC(C)=O)C(C)(C)C1 | >76.9 | >57
CCN1C(=Nc2ccc(Cl)cc2)SC/C1=C\C(=O)OC | >76.9 | >57
CN(c1ccccc1)S(=O)(=O)c1ccc(C(=O)OCC(=O)N2CCOCC2)cc1 | >76.9 | >57
O=C(CSc1nnc2ccccn12)NC(=O)NC1CCCC1 | >76.9 | >57
SMILES | GBA activity | Bst PK mod
COC(=O)c1ccc(CSc2ccc3nnc(-c4ccc(OC)c(OC)c4)n3n2)o1 | >76.9 | >57
Cc1ccc(S(=O)(=O)n2nc(-c3ccc(Cl)cc3)nc2NCc2ccco2)cc1 | . | >57
COc1ccc(S(=O)(=O)N2CCN(CC(=O)Nc3ccc(C)c(F)c3)CC2)cc1 | >76.9 | >57
COc1ccc(-c2ccc(-c3noc(-c4cccc(OC)c4)n3)c(OC)n2)cc1 | 5.99* | >57
COc1ccc(NC(=O)C2CSC3c4ccccc4C(=O)N23)cc1 (stereo not given) | . | 10.8*
COc1cccc(C2C3=C(CCCC3=O)Nc3nc4ccccc4n32)c1OC (stereo not given) | >76.9 | >57
CC(C)COc1ccc(-c2nnc(-c3ccco3)o2)cc1 | >76.9 | 9.48*
Clc1ccc(-n2ncc3c(NCc4ccco4)ncnc32)cc1 | . | 7.61*
O=C(CSc1ccc2nnc(-c3ccccc3)n2n1)N1CCCCC1 | >76.9 | >57
COc1ccc(-c2csc(/C(C#N)=C(\O)CSc3nccn3C)n2)cc1OC | >76.9 | >57
CCOC(=O)c1cccc(NC(=O)CSc2nnc(C3CCCCC3)n2CC)c1 | >76.9 | >57
COc1ccc(CCNc2oc(COc3ccccc3F)nc2C#N)cc1 | ? | >57
CCOC(=O)c1cn2c3c(c(F)c(F)c(F)c3c1=O)SC(N1CCCC1)=N2 | >76.9 | >57
COc1cc2[nH]c(=S)n(NC(=O)CC(C)C)c(=O)c2cc1OC | >76.9 | >57
NC(=O)c1nsc(C(=O)N(CC(=O)NCc2ccc3c(c2)OCO3)C2CCCC2)c1N | >76.9 | >57
Fc1ccc(N2CCN(C(c3cccs3)c3nnnn3C3CCCC3)CC2)cc1 (stereo not given) | >76.9 | >57
Cn1c(C(=O)Nc2ccc3c(c2)OCCO3)cc2sccc21 | >76.9 | 3.01*
O=C(O)CSCCC(=O)Nc1ccc(F)cc1 | >76.9 | >57
O=S(=O)(Nc1ccc2c(c1)OCCO2)c1cccc2cccnc12 | >76.9 | 3.27*
O=C(CCCC(=O)N(CC(=O)NC1CCCC1)Cc1ccc2c(c1)OCO2)Nc1ccccn1 | >76.9 | >57
CCCn1cnc2c(c1=O)c1nc3ccccc3nc1n2CCc1ccccc1 | 7.01* | >57
CN(C(=O)c1ccncc1)c1nnc(-c2ccccn2)s1 | >76.9 | >57
O=C1CCCC/C1=C\Nc1ccc(Cl)cn1 | 13.9* | >57
CC1=NCCN1S(=O)(=O)c1cc(Cl)ccc1Cl | >76.9 | >57
O=C(CCn1nnc2ccccc21)N1CCC(O)(c2cccc(F)c2)CC1 | >76.9 | >57
SMILES | GBA activity | Bst PK mod
CCOC(=O)CC1=C(C(=O)OCC)C(c2cc(OC)c(OC)cc2OC)C(C#N)=C(N)O1 (stereo not given) | . | >25.6
CC1(C(=O)CSc2nc3ccccc3s2)CCC(=O)O1 (stereo not given) | . | 10.2*
O=S1(=O)c2cccc3cccc(c23)N1Cc1nnc(-c2ccccc2Br)o1 | >76.9 | 2.07*
Cc1cc(C(=O)OCC(=O)Nc2cc(C)on2)c2ccccc2n1 | >76.9 | >57
Cc1nnc2sc(-c3cc4ccccc4o3)nn12 | >76.9 | >57
COc1ccc(CCNc2oc(Cc3cccc4ccccc34)nc2C#N)cc1OC | >76.9 | 9.86*
O=C(O)c1ccccc1NS(=O)(=O)c1cccc2cccnc12 | >76.9 | 9.09*
COc1ccc(NS(=O)(=O)c2cccc3cccnc23)cc1 | >76.9 | 2.61*
Nc1nc(N2CCN(C/C=C/c3ccccc3)CC2)nc2ccccc12 | 8.42* | >57
Oc1ccccc1Oc1ncc(Br)c(N2CCOCC2)n1 | >76.9 | >57
Cc1ccc(OCCNS(=O)(=O)c2cccs2)cc1 | >76.9 | >57
CN(C)CCOc1nc(-c2ccccc2)nc2c1oc1ccccc12 | i | 10.7*
Cc1nn(-c2ccc(F)cc2)c(C)c1NS(=O)(=O)c1ccc(Cl)cc1 | >76.9 | ?
Nc1nc2c(s1)CC(c1ccccc1)CC2 (stereo not given) | ? | >11.4
O=C(CSc1nnc(-c2ccc(S(=O)(=O)N3CCCC3)cc2)o1)NCc1ccco1 | >76.9 | >57
Cc1cc(C(=O)Nc2cnn(Cc3ccc(Cl)cc3Cl)c2)no1 | i | 9.19*
CCC(OC(=O)c1cc2sccc2n1C)C(=O)NCc1ccco1 (stereo not given) | >76.9 | >57
Cn1c(SCc2nc3ccccc3c(=O)[nH]2)nnc1-c1ccco1 | >76.9 | >57
CS(=O)(=O)N1CCC(C(=O)Nc2ccc(Oc3ccccc3)cc2)CC1 | 14.3* | >57
COc1ccc(OCc2nnc(SC(C)C(=O)Nc3nccs3)n2-c2ccccc2)cc1 (stereo not given) | >76.9 | >57
COc1ccc(N2CCN(c3oc(-c4ccccc4OC)nc3C#N)CC2)cc1 | >76.9 | .

Bioassay records from PubChem.
